Here are results for 23 compounds from PubChem BioAssay (EPA / NIEHS).

The structures appear in SMILES notation. Calls of active or inactive are those of the source. The calls were made as follows: active = hit-call score of the fitted dose curve at least 0.9, where 1 is the maximum; inactive = score below 0.9.

The nature of the first test: APR_HepG2_MicrotubuleCSK_24hr: Apredica 24-hour HepG2 Assay for Microtubule CSK Stabilty (AID 2282909). Particulars: HepG2 microtubule cytoskeleton imaging, actives raise or lower the signal. The method, boiled down: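 HepG2 cells were treated 24 hr with compound at 0.39–200 uM in duplicate (0.5% DMSO final), then fixed and permeabilized. Alpha-tubulin immunofluorescence was imaged by high-content microscopy, with bidirectional fitting against DMSO and taxol as positive control.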
In the case of `Cc1ccc(Cl)cc1`, the outcome was inactive.
Consider `CC(=O)OCCOCCOCCOC(C)=O`, for which the outcome was inactive.
On the same count and under the same terms, the value for `CC1=C(/C=C/C(C)=C/C=C/C(C)=C/CO)C(C)(C)CCC1` was “inactive”; that for `Nc1nc(N)c2nc(CNc3ccc(C(=O)N[C@@H](CCC(=O)O)C(=O)O)cc3)cnc2n1` was “inactive”.
On the same count and under the same terms, the value for `CCCCCCOCCO` was “inactive”; that for `COc1ccc2c(c1)c(CC(=O)O)c(C)n2C(=O)c1ccc(Cl)cc1` was “inactive”; that for `FC(F)(F)C(F)(F)C(F)(F)C(F)(F)C(F)(F)C(F)(F)CCI` was “inactive”.
Still for that read-out and setting: in the case of `C=CCOC(=O)c1ccccc1C(=O)OCC=C` it was “inactive”.

A further test in a line: APR_HepG2_MitoticArrest_24hr: Apredica 24-hour HepG2 Assay for Mitotic Arrest (AID 2282910). Particulars: high-content imaging, actives raise or lower the signal. Put shortly: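 HepG2 human liver cells were exposed to compounds at 0.39–200 uM (10 concentrations, duplicate) in 0.5% v/v DMSO for 24 hr, then fixed and immunostained for phospho-histone H3 with Hoechst 33342. Mitotic arrest came from HCS fluorescent imaging, fitted bidirectionally against DMSO.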
In the case of `C=CCc1ccc(O)c(OC)c1`, the outcome was inactive.
Still for that read-out and setting: the value for `O=c1c(O)c(-c2ccc(O)c(O)c2)oc2cc(O)cc(O)c12` was “inactive”.
For orientation: AC50 means the midpoint of the concentration-response curve, whichever way the signal moves. In the case of `CCCCC(CC)COC(=O)CC(C(=O)OCC(CC)CCCC)S(=O)(=O)O` (stereo not drawn), the AC50 is 105 µM (active).
With `CCOC(=O)C(C)(C)Oc1ccc(Cl)cc1`, the result was inactive.
Same read-out and setting: in the case of `Oc1ccc2c(c1)OC[C@@H](N1CCC(O)(c3ccc(F)cc3)CC1)[C@H]2O` it was “inactive”; in that of `NC(=O)Cn1c(=O)cc(CCN2CCN(c3nccc4sccc34)CC2)c2ccc(F)cc21`, “inactive”.
On to `CNCc1cc(F)ccc1Oc1ccc(Cl)c(Cl)c1`, for which the AC50 was 31.4 µM (active).
With `Cc1cccc(Nc2cc(Cl)nc(SCC(=O)O)n2)c1C`, the result was inactive.
In the case of `CCOC(=O)CCC(=O)OCC`, the result was inactive.
The same measure, in the same setting: in the case of `CCNc1cccc(C)c1` it was “inactive”.
On the same count and under the same terms, in the case of `Nc1ccc2c(c1)C(=O)c1ccccc1C2=O` it was “inactive”; in that of `NS(=O)(=O)c1cc2c(cc1Cl)NCNS2(=O)=O`, “inactive”.
Take `CCCCCCCCCCCCCO`: the AC50 was 107 µM (active).
In the case of `CN1CCCC1=O`, the outcome was inactive.
Regarding `C1CCC(SSC2CCCCC2)CC1`, the call was inactive.
